Assay outcomes from PubChem.
CtBP-E1A blk: CtBP/E1A binding inhibition; AlphaScreen GST-E1A/His-CtBP binding, 1536-well; active compounds read low; 340,000 compounds, 0.49% hits; activity change, % (test concentration not listed); AID 651724; in the data active = activity change below about -65%; inconclusive = mostly about -30% to -63%
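In 5 uL wells, 23 nL compound meets equimolar GST-E1A and His-CtBP (5X stock 125 nM each) for 2 h, 37 °C. Beads (5X, 50 ug/mL) then 1 h, 37 °C, dark.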
Six1-Eya2 inh: inhibitors of human Six1/Eya2 interaction; activity change, % (concentration not given with the values); AID 651725; 360,000 compounds, 0.56% hits; AlphaScreen GST-Six1/His-Eya2 binding, biochemical; active compounds read low; Q15475+O00167; in the data active = activity change below about -65%; inconclusive = mostly about -30% to -63%
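Homogeneous AlphaScreen proximity assay pairing GST-Six1 with His-tagged Eya2 (added as 5X mix: 250 nM and 500 nM) in 50 mM Tris pH 8.0, 300 mM NaCl, 1 mM TCEP. Glutathione donor and nickel acceptor beads; 1 h, 37 °C, dark.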
TDP1 cell CPT: growth inhibition of DT40 Tdp1-/-;hTDP1 cells with camptothecin (screen for TDP1 inhibitors); 420,000 compounds, 12% hits; Potency, µM (top dose mostly 46.2 µM), for the others: top-dose activity change, negative = growth inhibition, hits mostly inhibitors; AID 686979; chicken DT40 Tdp1-/-;hTDP1 cells + 20 nM CPT, ATP luminescence, 48 h; note: potency is the fitted concentration of half-maximal effect; nearly all actives have a fitted effect of over 55% in size
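Chicken DT40 Tdp1-/- cells stably complemented with human TDP1 were seeded at 400 cells/well in medium containing 20 nM camptothecin, exposed to pin-transferred compounds, and grown at 37 °C for at least 48 hr. Viability was read as ATP luminescence.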
TDP1 cell noCPT: qHTS for Inhibitors of human tyrosyl-DNA phosphodiesterase 1 (TDP1): qHTS in cells in absence of CPT; 420,000 compounds, 15% hits; Potency, µM (doses to about 46.2 µM), without a hit: at the highest dose activity change, negative = growth inhibition, usual class: inhibitors; DT40 Tdp1-/- hTDP1 cells, no CPT, ATP luminescence, 48 h; note: potency is the fitted concentration of half-maximal effect; nearly all actives have a fitted effect of over 55% in size
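Growth of hTDP1-complemented DT40 Tdp1-knockout cells is measured by ATP luminescence after at least 48 hr compound exposure at 37 °C, with DMSO substituting for the 20 nM CPT used in the parallel screen.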
IL-1B inflam inh: inflammasome signaling inhibition, IL-1 beta readout; THP-1 LPS/ATP IL-1B secretion, AlphaLISA, 16 h; active compounds read low; activity change, % at 57.5 µM; 360,000 compounds, 4.7% hits; in the data active = activity change below about -50%; inconclusive = mostly about -30% to -49%
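THP-1 cells pretreated 1 hr with compounds (up to 57.5 uM final), then stimulated with LPS (250 ng/mL final) plus ATP (1.25 mM final); secreted IL-1B measured by AlphaLISA after 16 hr, decreased signal indicating inhibition.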
TDP1 inh: inhibitors of human tyrosyl-DNA phosphodiesterase TDP1; Q9NUW8; recombinant TDP1, AlphaScreen DNA substrate cleavage; Potency, µM (titrated, usually from 130 µM), for the others: at the top dose activity change, negative = inhibition, hits mostly inhibitors; 350,000 compounds, 0.28% hits; AID 485290; note: potency is the fitted concentration of half-maximal effect; nearly all actives have a fitted effect of over 40% in size
Target sequence (Q9NUW8 whole entry, looked up): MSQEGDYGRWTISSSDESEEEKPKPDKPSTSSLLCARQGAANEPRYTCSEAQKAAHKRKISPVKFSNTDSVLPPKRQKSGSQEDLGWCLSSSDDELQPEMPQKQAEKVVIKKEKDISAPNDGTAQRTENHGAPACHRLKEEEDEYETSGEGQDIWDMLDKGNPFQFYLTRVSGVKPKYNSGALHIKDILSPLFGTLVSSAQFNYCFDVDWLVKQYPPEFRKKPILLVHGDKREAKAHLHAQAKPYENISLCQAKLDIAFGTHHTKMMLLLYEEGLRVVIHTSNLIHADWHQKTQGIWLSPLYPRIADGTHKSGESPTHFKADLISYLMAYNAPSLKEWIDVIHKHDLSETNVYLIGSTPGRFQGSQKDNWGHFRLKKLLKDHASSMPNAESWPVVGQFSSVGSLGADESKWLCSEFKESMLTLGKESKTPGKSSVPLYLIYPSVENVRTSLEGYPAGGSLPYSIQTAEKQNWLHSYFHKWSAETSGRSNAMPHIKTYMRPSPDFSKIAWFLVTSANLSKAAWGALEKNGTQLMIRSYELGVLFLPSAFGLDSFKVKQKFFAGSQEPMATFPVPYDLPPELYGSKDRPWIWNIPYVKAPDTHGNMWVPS
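E. coli-derived human Tdp1, 1 nM final. Cpd preinc 15 min RT; substrate 15 nM final, 5 min RT; AS bead mix 10 ug/ml final, 10 min RT. Signal loss = tyrosine-FITC cleavage. No-enzyme wells = max signal.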
The depositor's hits bear a star; ? = inconclusive; . = not tested or not shown; [ ] = dose if it differs, or a comment. The list is not random: actives were taken first. Their share in the collection is about 18%. Unless noted, calls come from the whole dose curve; as a rule, active = well fitted curve in the direction sought with a large enough effect; inconclusive = small, poorly fitted or top-dose-only effect, or another doubt; inactive = no such curve, though single readings can be large; an effect the other way counts as inactive or inconclusive. % is set by controls: 0 for no effect and ±100 for the full control effect.

SMILES	CtBP-E1A blk	Six1-Eya2 inh	TDP1 cell CPT	TDP1 cell noCPT	IL-1B inflam inh	TDP1 inh
CCCC(Cn1cncn1)c1ccc(Cl)cc1Cl (centres undefined)	.	.	.	.	.	6%
CC(=O)[C@@]1(O)CC[C@H]2[C@@H]3C[C@H](C)C4=CC(=O)CC[C@]4(C)[C@H]3CC[C@@]21C	-21	4	?	29µM*	?	6%
CCc1cc2c(s1)-n1c(C)nnc1CN=C2c1ccccc1Cl	.	.	?	-19%	.	.
COC(=O)C1=C(c2ccccc2)C[C@@H]2CC[C@H]1N2C(=O)NCCNC(C)=O	-19	6	9%	-12%	41	.
C/C(=N\OC(=O)NC(C)C)c1sc(-c2ccc(Cl)cc2)nc1C	-14	-13	?	18µM*	-17	4%
COCCCn1c(N)c(C(=O)NCCC(C)C)c2nc3ccccc3nc21	29	56	?	?	-53*	?
COc1cccc(N2C(=O)/C(=C/c3ccc(C)o3)C(=O)NC2=S)c1	.	-18	15µM*	15µM*	5	.
COc1cc2c(cc1OC)[C@@H]1C(=O)c3ccc4oc(C(C)C)cc4c3OC1CO2 (some centres undefined)	.	.	0.65µM*	0.29µM*	.	-7%[56.1 µM]
COC(C(=O)C(O)C(C)O)C1Cc2cc3cc(OC4CC(OC5CC(O)C(OC)C(C)O5)C(OC(C)=O)C(C)O4)c(C)c(O)c3c(O)c2C(=O)C1OC1CC(OC2CC(OC3CC(C)(O)C(OC(C)=O)C(C)O3)C(O)C(C)O2)C(O)C(C)O1 (centres undefined)	.	.	.	.	.	13%
CC(C)(O)C1O[C@H]2CC[C@@]3(C)[C@@](O)(CC[C@H]4Cc5c([nH]c6ccccc56)[C@@]43C)C2=CC1=O (some centres undefined)	.	.	21µM*	24µM*	.	17%
CCCOC(C(=O)OC1CCN(C)CC1)(c1ccccc1)c1ccccc1	.	.	21µM*	12µM*	.	.
COc1ccc(CN2CCN(Cc3ccccc3)CC2)c(OC)c1	-24	-11	?	-23%	-8	2%
O=S(=O)(c1ccccc1)C1CN1c1c(F)c(F)c(F)c(F)c1F (centres undefined)	2	1	-19%	?	0	.
Cc1nn(C(C)(C)C)c(C)c1/C=N/OC(=O)Nc1ccc(Cl)cc1	-6	27	?	?	-94*	-5%
CCOC(C[n+]1c(-c2ccccc2)cc(C)cc1-c1ccccc1)OCC	-6	-1	1.6µM*	0.52µM*	4	0%
COP(=O)(OC)c1nc(-c2ccccc2)oc1NCc1ccccc1	-2	-15	-12%	?	-6	4%
C[C@]12CC[C@@H](O)CC1CCC1C2CC[C@]2(C)C(=O)CC[C@@H]12 (some centres undefined)	.	.	.	.	.	11%[56.1 µM]
COc1cc(CN2C(=O)NC(=O)C3(Cc4cc(C)ccc4N(C)C3)C2=O)cc(OC)c1 (centres undefined)	0	-2	?	0.01µM*	37	3%
CCOc1ccc(N=Cc2c(O)n(-c3cc(C)cc(C)c3)c(=O)[nH]c2=O)cc1	0	5	-21%	-8%	1	5%
COc1ccc(CN2C(=O)CC(=O)NC2=S)cc1	8	-1	-5%	3%	-7	-1%
CC(C)N1C(=O)/C(=C/C=C/c2ccco2)C(=O)N(Cc2ccco2)C1=O	11	?	16µM*	15µM*	-106*	6%
CN1C(C(=O)NCc2cccc(C(F)(F)F)c2)CC2Cn3c(nc4cc5ccccc5cc43)C21 (centres undefined)	-2	-3	?	18µM*	-7	0%
CC(C)NC[C@@H](O)COc1cccc2[nH]ccc12	.	.	0%	-14%	.	12%
CCOC(=O)C1=C(N)Oc2cc(C)oc(=O)c2C12C(=O)N1c3c(cccc32)C(C)CC1(C)C (centres undefined)	45	0	-11%	-1%	40	-3%
